Values without a mark were called inactive. Inconclusive results are not listed. Entries that show only a call come without a potency. Activity calls are given as the source filed them. Unless noted, calls come from the whole dose curve; as a rule, active = well fitted curve in the direction sought with a large enough effect; inconclusive = small, poorly fitted or top-dose-only effect, or another doubt; inactive = no such curve, though single readings can be large; an effect the other way counts as inactive or inconclusive.
How the values were obtained:
[1] = qHTS for inhibitors of adenylyl cyclases using a fission yeast platform: a pilot screen against the NCATS LOPAC library (AID 1347410)
Summary of the method: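 S. pombe CHP2027 (AC9-GNAS-PDE4D2) carrying PKA-repressed fbp1-GFP, incubated 18 h at 30C in EMM with LOPAC compounds at up to 57 uM. GFP gain-of-signal read by laser scanning cytometry; DMSO negative control.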

[2] = Validation qHTS assay for inhibitors of Activation Induced Cytidine Deaminase (AID): UDG Counterscreen signal (AID 1347427)
Summary of the method: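 Fluorescence at 560 nm excitation, 665 nm emission reports UDG signal after 250 mM NaOH (2x) addition and 30 min. Enzymes (AID 1 uM, UDG 2 U/mL, at 4/3x) preincubated 10 min with compound, then 4 h with 4x 250 nM DJC20/DJC23 substrate at room temperature.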

[3] = target: Single-stranded DNA cytosine deaminase (Homo sapiens) (UniProt Q9GZX7); assay: Validation qHTS assay for inhibitors of Activation Induced Cytidine Deaminase (AID): AID signal (AID 1347429)
Chain of Single-stranded DNA cytosine deaminase (Homo sapiens) (Q9GZX7 whole entry, looked up): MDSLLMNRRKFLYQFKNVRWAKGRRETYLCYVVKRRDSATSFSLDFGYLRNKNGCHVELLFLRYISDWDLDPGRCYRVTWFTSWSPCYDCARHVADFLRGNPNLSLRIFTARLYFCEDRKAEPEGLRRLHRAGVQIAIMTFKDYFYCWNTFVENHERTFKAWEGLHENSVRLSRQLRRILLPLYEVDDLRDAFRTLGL
Summary of the method: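 Compounds (up to 114 uM final) are tested against AID plus UDG using DJC20/DJC23 FRET substrate. Reactions incubate 4 hr at room temperature, receive NaOH for 30 min, and are read at Ex 540/Em 590 nm.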

[4] = target: Calcium and integrin-binding protein 1 (Homo sapiens) (UniProt Q99828); assay: Validation qHTS for Identification of Calcium Integrin Binding protein 1 (CIB1) Competitor (AID 1508618)
Chain of Calcium and integrin-binding protein 1 (Homo sapiens) (Q99828 whole entry, looked up): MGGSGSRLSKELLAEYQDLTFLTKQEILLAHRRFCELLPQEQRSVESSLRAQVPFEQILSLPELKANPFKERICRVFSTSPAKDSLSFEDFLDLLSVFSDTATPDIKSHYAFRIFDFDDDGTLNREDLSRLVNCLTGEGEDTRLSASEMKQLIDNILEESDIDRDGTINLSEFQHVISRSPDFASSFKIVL
Summary of the method: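 CIB1-GST (1 uM final) in 5 mM HEPES pH 7.4, 125 mM NaCl, 5 mM CaCl2, 0.01% Tween20 was preincubated 15 min at room temperature with compound (up to 114 uM), then FITC-alphaIIb peptide (100 nM) added for 15 min; fluorescence polarization read.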

[5] = target: Calcium and integrin-binding protein 1 (Homo sapiens) (UniProt Q99828); assay: Primary qHTS for Identification of Calcium Integrin Binding Protein 1 (CIB1) Competitor (AID 1508620);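 note: GST tagged CIB1 binding a fluorescein labelled alphaIIb integrin peptide tracer; top concentration of the series differs between compounds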
Summary of the method: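 Fluorescence polarization competition: CIB1-GST (1 uM final) preincubated with compound 15 min at room temperature, then FITC-labeled alphaIIb peptide (100 nM final) added for another 15 min. Polarization read at Ex 480/Em 540.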

[6] = Primary qHTS for inhibitors of La Crosse Virus (LACV) - induced cell death in SH-SY5Y cells (AID 1508616);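 note: top concentration of the series differs between compounds; higher means more rescue of cells from virus-induced death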
Summary of the method: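 Screening measures cell viability in LACV-infected SH-SY5Y cultures. Compound was added before virus (0.01 MOI), and ATP was detected by luminescence 6 days later.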

[7] = qHTS to identify inhibitors of the type 1 interferon - major histocompatibility complex class I in skeletal muscle: primary screen against the NCATS Mechanism Interrogation Plate v5.0 (MIPE) Libary (AID 1347411); note: nearly all actives have a fitted effect of over 65% in size
Summary of the method: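 IFN-beta-driven (4 ng/ml) HLA-B-HiBit expression in CRISPR-tagged C25cl48 myoblasts; compounds 11-pt, 1:3, max 46 uM, 24 hr exposure; lytic NanoLuc complementation luminescence.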

[8] = Counterscreen qHTS for small molecule stabilizers of the endoplasmic reticulum resident proteome: GLuc-NoTag assay (AID 1508627); note: series mostly up to about 76 µM
Summary of the method: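 Secreted GLuc lacking the SERCaMP modification is measured in SH-SY5Y cells exposed to compound for 19 h and then to thapsigargin (100 nM, 4 h) to deplete ER calcium; hits retested at 11 concentrations, up to 76.6 uM.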

[9] = Cell Viability qHTS for small molecule stabilizers of the endoplasmic reticulum resident proteome (AID 1508629); conditions: cell viability counter-screen, 100 nM thapsigargin for final 4 h;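 note: human SH-SY5Y neuroblastoma cells carrying the GLuc-SERCaMP reporter; compound exposure about 46 h in total before the viability read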
[10] = target: Protein phosphatase 1D (Homo sapiens) (UniProt O15297); assay: RapidFire Mass Spectrometry qHTS Assay for Modulators of WT P53-Induced Phosphatase 1 (WIP1) (AID 1347424);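 note: amount of dephosphorylated VEPPL-S-QETFS peptide product formed by WIP1; potency is the fitted concentration of half-maximal effect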
Chain of Protein phosphatase 1D (Homo sapiens) (O15297 whole entry, looked up): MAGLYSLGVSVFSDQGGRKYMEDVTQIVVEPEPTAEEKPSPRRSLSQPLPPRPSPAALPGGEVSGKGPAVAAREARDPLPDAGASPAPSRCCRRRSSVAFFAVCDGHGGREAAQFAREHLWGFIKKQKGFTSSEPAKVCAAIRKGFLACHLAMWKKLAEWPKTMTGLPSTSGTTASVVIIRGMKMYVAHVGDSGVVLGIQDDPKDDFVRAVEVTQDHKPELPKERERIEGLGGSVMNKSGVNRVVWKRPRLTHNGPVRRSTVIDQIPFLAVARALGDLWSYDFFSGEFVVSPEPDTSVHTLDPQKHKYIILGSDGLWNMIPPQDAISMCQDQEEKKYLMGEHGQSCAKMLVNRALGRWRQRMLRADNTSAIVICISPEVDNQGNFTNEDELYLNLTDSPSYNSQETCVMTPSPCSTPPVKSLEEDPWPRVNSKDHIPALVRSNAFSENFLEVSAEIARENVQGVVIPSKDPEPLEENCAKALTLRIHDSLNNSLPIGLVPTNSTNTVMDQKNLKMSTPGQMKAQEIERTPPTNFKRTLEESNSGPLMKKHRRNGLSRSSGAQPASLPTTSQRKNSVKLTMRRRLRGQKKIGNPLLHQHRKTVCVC
Summary of the method: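 Mass-spectrometric measurement of dephosphorylated peptide after a 5 min room-temperature reaction of 10 nM WIP1 with 2 uM phosphopeptide, following 1 h compound preincubation in 30 mM MgCl2 buffer.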

[11] = Primary qHTS for Huh7 cytotoxicity: counterscreen for inhibitors of MERS-S pseudotyped particle cell entry (AID 1479147; calls by dose curve; note: potency is the fitted concentration of half-maximal effect)
[12] = Primary qHTS for inhibitors of MERS-S pseudo-typed particle cell entry (AID 1479149; calls by dose curve; note: potency is the fitted concentration of half-maximal effect; nearly all actives have a fitted effect of over 60% in size)
[13] = Primary qHTS for Vero E6 cytotoxicity: counterscreen for inhibitors of SARS-S pseudo-typed particle cell entry (AID 1479150; calls by dose curve; note: potency is the fitted concentration of half-maximal effect)
[14] = target: Calcium and integrin-binding protein 1 (Homo sapiens) (UniProt Q99828); assay: Confirmatory qHTS for Identification of Calcium Integrin Binding Protein 1 (CIB1) Competitor (AID 1508617); note: nearly all actives have a fitted effect of over 65% in size
Summary of the method: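 Fluorescence polarization competition: CIB1-GST (1 uM final) in 5 mM HEPES pH 7.4, 125 mM NaCl, 5 mM CaCl2, 0.01% Tween20 preincubated 15 min RT with compound (up to 114 uM), then FITC-alphaIIb peptide (100 nM) added, 15 min RT.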

c1ccc(CCCN2CCN(CCOC(c3ccccc3)c3ccccc3)CC2)cc1
outcome [1]: inactive
outcome [2]: inactive
outcome [3]: inactive
outcome [4]: inactive
outcome [5]: inactive

CC(=O)NCCc1c[nH]c2ccccc12
outcome [1]: inactive
outcome [2]: inactive
outcome [3]: inactive
outcome [6]: inactive
outcome [4]: inactive
outcome [5]: inactive

Cc1ccccc1-n1c(Cn2ncc3c(N)ncnc32)nc2cccc(C)c2c1=O
Potency [7]: inactive
outcome [5]: inactive

CCc1c(C(=O)C(N)=O)c2c(OCC(=O)O)cccc2n1Cc1ccccc1
Potency [7]: inactive
outcome [5]: inactive

CN[C@@H]1Cc2cccc3[nH]c(=O)n(c23)C1
Potency [7]: inactive
outcome [5]: inactive

CCNC(=O)CC1N=C(c2ccc(Cl)cc2)c2cc(OC)ccc2-n2c(C)nnc21 (stereo unspecified)
Potency [7]: inactive
outcome [5]: inactive

c1ccc2c(CN3CCNCC3)cccc2c1
Potency [7]: inactive
outcome [5]: inactive
Potency [8]: inactive
max response [9]: 15%

C#CC1(O)CCC2C3CCC4=CC(=O)CCC4(C)C3CCC21C (stereo unspecified)
Potency [7]: inactive
outcome [5]: inactive

C[C@]12CC[C@H]3[C@@H](CCC4=CC(=O)CC[C@@]43C)[C@H]1CC[C@H]2OC(=O)CCC1CCCC1
Potency [7]: inactive
outcome [5]: inactive

C[C@]12CC[C@@H]3[C@@H](CCC4=CC(=O)CC[C@@H]43)[C@@H]1CC[C@@H]2OC(=O)CCc1ccccc1
Potency [7]: inactive
outcome [5]: inactive

CC(=O)[O][Hg][c]1ccccc1
Potency [10]: 28.2 µM (active)
Potency [11]: 3.98 µM (active)
Potency [12]: 2.24 µM (active)
Potency [13]: 10 µM (active)
Potency [14]: inactive

O=C(N[C@@H](COc1ccc2[nH]c(=O)[nH]c2c1)c1ccccc1)c1cccn(Cc2ccc(F)c(F)c2)c1=O
Potency [7]: inactive
outcome [5]: inactive

Source: PubChem BioAssay (NCATS)
